# Inconclusive results are not listed. Calls of active or inactive are those of the source. The calls were made as follows: active = hit-call score of the fitted dose curve at least 0.9, where 1 is the maximum; inconclusive = response in the unintended direction; inactive = score below 0.9.
# Experiment: Tanguay_ZF_120hpf_CFIN_legacy: (Legacy) Oregon State University Tanguay Lab 120 Hour Post-fertilization zebrafish Assay for Caudal Fin Malformation (AID 2283649)
# Experimental: Tanguay_ZF_120hpf_legacy is a whole embryo, multiplexed endpoint assay using zebrafish larvae exposed for 120 hours post fertilization on a 96-well plate.Tanguay_ZF_120hpf_CFIN_legacy is one of one assay component(s) measured or calculated from the Tanguay_ZF_120hpf_legacy assay. It is designed to make measurements of zebrafish development as detected with brightfield microscopy of developing zebrafish embryos.Data from the assay component Tanguay_ZF_120hpf_CFIN_legacy was analyzed into 1 assay endpoints. This assay endpoint, Tanguay_ZF_120hpf_CFIN_legacy, was analyzed in the positive analysis fitting direction relative to DMSO as the negative control and baseline of activity. Using a type of morphology reporter, gain-of-signal activity can be used to understand changes in developmentals as they relate to the whole embryo. To generalize the intended target to other relatable targets, this assay endpoint is annotated to the zebrafish development intended target family, where the subfamily is caudal fin morphogenesis.
# Zebrafish husbandry: Tropical 5D wild-type adult zebrafish were housed in at an approximate density of 1000 per 100 gallon tank at the Sinnhuber Aquatic Research Laboratory, Oregon State University, Corvallis, OR. Each tank was kept at standard laboratory conditions of 28C on a 14-h light/10-h dark photoperiod in fish water consisting of reverse osmosis water supplemented with a commercially available salt (Instant Ocean). Spawning funnels were placed into the tanks the night prior, and embryos were collected and staged. To increase bioavailability, the chorion was enzymatically removed using pronase (63.6mg/ml, >/= 3.5U/mg, Sigma-Aldrich: P5147) at 4 hours post fertilization (hpf) using a custom automated dechorionator.Chemical exposures: Six hpf dechorionated embryos were placed 1 embryo per well in a 96-well plate prefilled with 90 ul of EM using automated embryo placement systems (AEPS). Ten microliters of each row of dilution plate 2 was added to 2 exposure plates. The final DMSO concentration used was 0.64% (vol/vol). Thirty-two embryos were also exposed to 5uM trimethyltin chloride (positive control). Plates were sealed to prevent evaporation and foil covered to reduce light exposure and kept in a 28C incubator. Embryos were statically exposed until 120 hpf. At 24 hpf, embryos were assessed for photomotor response using a custom photomotor response analysis tool (PRAT) and for developmental toxicity endpoints (MO24: mortality at 24 hpf, DP: developmental progression, SM: spontaneous movement, and NC: notochord distortion). At 120 hpf, locomotor activity was measured using Viewpoint Zebralab and assessed for 18 endpoints. Zebrafish acquisition and analysis program (ZAAP), a custom program designed to inventory, acquire, and manage zebrafish data, was used to collect developmental endpoints as either present or absent (i.e., binary responses were recorded). If mortality occurred for an embryo (at either 24 or 120 hpf), the non-mortality endpoints were not measured.
SMILES,outcome,AC50
OCC(CO)(CBr)CBr,inactive,
O=C1NS(=O)(=O)c2ccccc21,inactive,
CCCCCCCCCCCCOS(=O)(=O)O,inactive,
CC(=O)Nc1ccc(O)cc1,inactive,
Cc1[nH]nc2c1N=C(c1ccccc1Cl)c1cc([N+](=O)[O-])ccc1N2,inactive,
CS(=O)(=O)c1ccc([C@@H](CC2CCCC2)C(=O)Nc2cnccn2)cc1Cl,inactive,
CCCCCCCCCCCCCCC,inactive,
O=C(CCCN1CCC(O)(c2ccc(Cl)cc2)CC1)c1ccc(F)cc1,inactive,
CCCCc1oc2ccccc2c1C(=O)c1cc(I)c(OCCN(CC)CC)c(I)c1,inactive,
CN(C)CCOC(c1ccccc1)c1ccccc1,,14.1 µM (active)
CN(Cc1cnc2nc(N)nc(N)c2n1)c1ccc(C(=O)N[C@@H](CCC(=O)O)C(=O)O)cc1,inactive,
CCC(C)c1ccccc1O (stereo not drawn),inactive,
O=C(c1ccccc1)c1ccccc1,inactive,
